Assay outcomes deposited in PubChem BioAssay by National Center for Advancing Translational Sciences (NCATS).
A549 tox: kills or reduces viability of A549 cells in Nrf2 counter-screen; A549 ARE-Fluc cells, CellTiter-Fluor viability, 18-24 h; Potency, µM (highest dose often 46 µM), most hits filed as inhibitors; 390,000 compounds, 0.16% hits; AID 504648
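A549 ARE-Fluc cells in 5% FBS OPTI-MEM, 5000 cells/well, rested 2 h then exposed to compounds in concentration-response for 18-24 h at 37 °C. Viability by CellTiter-Fluor fluorescence (Ex 405/Em 525) after 30 min; luciferase luminescence (BugLite, 15 min, RT) read afterwards.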
ATXN2 expr inh: ATXN2 expression inhibition; HEK-293 ATXN2-luciferase reporter, luminescence, 24 h; Potency, µM (titrated, usually from 57 µM), usual class: inhibitors; 360,000 compounds, 0.72% hits; AID 1745845; further: nearly all actives have a fitted effect of over 55% in size
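ATXN2-luciferase reporter cells (luciferase flanked by upstream and downstream ATXN2 gene portions) were treated 24 h at 37 °C with compounds at up to 57 uM. SteadyGlo luminescence gave expression; GF-AFC fluorescence gave viability.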
S2 tox: viability counter-screen for ATXN expression inhibitors | 400,000 compounds, 0.49% hits | Potency, µM (doses to about 56.7 µM), usual class: cytotoxic | S2 cells (HEK-293 line with an ATXN2-luciferase reporter) viability, CellTiter-Fluor protease fluorescence, 24 h; further: nearly all actives have a fitted effect of over 40% in size
TGFb SMAD3 inh: inhibitors of TGF-b signaling. HepG2 CAGA-GFP TGF-b/SMAD3 reporter, GFP fluorescence, 18 h; TGF-beta stimulated, 500 pg/mL final. Potency, µM (doses to about 46.1 µM), hits mostly inhibitors. 410,000 compounds, 1.2% hits; further: nearly all actives have a fitted effect of over 65% in size
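TGF-beta reporter screen: HEPG2 CAGA-GFP, 1% FBS, 500 pg/mL TGF-beta final, 18 h; per-cell GFP summed per well; curves fitted and categorized by class.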
HepG2 tox: counter-screen for TGF-b inhibitors: cytotoxicity in HepG2 cells | HepG2 CAGA-GFP viability, ATP luminescence, 18 h | Potency, µM (series often up to 46.1 µM), most hits filed as cytotoxic | 410,000 compounds, 0.76% hits
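HepG2 CAGA-GFP cells (1000/well, DMEM with 1% FBS) received compound, then TGF-beta at 500 pg/mL final, and were incubated 18 hours at 37 degrees C. Viability was read by CellTiter-Glo luminescence. Media-only wells were set as complete cell-killing and DMSO as no toxicity.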
Nrf2 inh: inhibitors of Nrf2 signaling. A549 ARE-Fluc reporter, luciferase luminescence, 18-24 h. AID 504444. Potency, µM (doses to about 46 µM), usual class: inhibitors. 360,000 compounds, 2.1% hits; further: nearly all actives have a fitted effect of over 60% in size
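Nrf2 function is reported as luminescence of an ARE-controlled luciferase in A549 cells. Compounds were tested at several concentrations, and a CellTiter-Fluor read on the same wells flagged cytotoxicity.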
Each line names hits and unclear results; the compound was inactive in the other large screens; ! = not confirmed by another sample. Most compounds without a hit are left out; they make up all but 3.8% or so of the library. The call rests on the fitted dose curve; in most records, active means well fitted curve in the direction sought with a large enough effect; inconclusive means small, poorly fitted or top-dose-only effect, or another doubt; inactive means no such curve, though single readings can be large; an effect the other way counts as inactive or inconclusive.

CC(NC(=O)Oc1cccc2ccccc12)c1ccccc1 (configuration not stated)	none
COc1ccc(NC(=O)N2C[C@@H]3C[C@@H](C2)c2cccc(=O)n2C3)c(OC)c1	none
O=C1NCN(c2ccccc2)C12CCN(C(CCc1ccccc1)c1nnnn1C1CCCCC1)CC2 (configuration not stated)	ATXN2 expr inh inconclusive, S2 tox inconclusive, TGFb SMAD3 inh 13µM (no result: A549 tox, Nrf2 inh)
Cc1ccc(Cn2nc(C)c(NC(=O)c3cc(-c4ccc(F)cc4)on3)c2C)cc1	ATXN2 expr inh inconclusive, S2 tox inconclusive
O=C(Nc1cccc(Br)c1)Oc1cccc2cccnc12	ATXN2 expr inh 6.3µM, S2 tox inconclusive, TGFb SMAD3 inh inconclusive, HepG2 tox 2.8µM (no result: A549 tox, Nrf2 inh)
CC[n+]1c(-c2ccccc2)c2cc(N)ccc2c2ccc(N)cc21	A549 tox inconclusive, ATXN2 expr inh 7.1µM!, S2 tox inconclusive, TGFb SMAD3 inh inconclusive, Nrf2 inh 15µM
ClCCN(CCCl)c1ccc(/C=C/c2ccnc3ccccc23)cc1	none (no result: A549 tox, ATXN2 expr inh, S2 tox, Nrf2 inh)
Cc1cc(C)c2c(ccc3cccc[n+]32)c1	A549 tox inconclusive, Nrf2 inh 1.3µM
CN(CCc1ccccc1)Cc1c[nH]c2ccccc12	S2 tox inconclusive, TGFb SMAD3 inh 14µM, HepG2 tox 11µM (no result: ATXN2 expr inh)
O=C(Nc1ccc2nc3n(c(=O)c2c1)CCCCC3)c1cccc(C(F)(F)F)c1	ATXN2 expr inh inconclusive, Nrf2 inh 12µM
O=C1NCN(c2ccccc2)C12CCN(C(CCc1ccccc1)c1nnnn1C1CCCC1)CC2 (configuration not stated)	ATXN2 expr inh inconclusive, S2 tox 32µM, TGFb SMAD3 inh 11µM (no result: A549 tox, Nrf2 inh)
NC(=O)c1cc([N+](=O)[O-])cc([N+](=O)[O-])c1	ATXN2 expr inh inconclusive
Cc1cc(N(CCCl)CCCl)ccc1C=NNC(=O)c1cccnc1	ATXN2 expr inh 1.8µM
Cc1ccccc1C(=O)Nc1sc2c(c1C(=O)O)CCC(C(C)(C)C)C2 (configuration not stated)	Nrf2 inh 3.7µM (no result: ATXN2 expr inh, S2 tox)
O=C(Nc1sc2c(c1C(=O)Nc1ccc(Cl)cc1)CCCC2)c1cccs1	Nrf2 inh inconclusive
CN(C)C1(CNC(=O)Nc2ccc(Cl)c(Cl)c2)CCCCC1	ATXN2 expr inh inconclusive, S2 tox inconclusive, TGFb SMAD3 inh inconclusive, HepG2 tox 16µM
C=CCn1c(=O)c(C=Nc2c(OC)cccc2[N+](=O)[O-])c(O)n(CCCC)c1=O	none
CN1Cc2cnnn2-c2ccccc2C1c1ccccc1 (configuration not stated)	none
CCC(=NCc1ccc2c(c1)OCO2)c1c(O)n(C)c(=O)n(C)c1=O	Nrf2 inh inconclusive
O=C1NCN(c2ccccc2)C12CCN(C(c1cccs1)c1nnnn1C1CCCC1)CC2 (configuration not stated)	ATXN2 expr inh inconclusive, S2 tox inconclusive, TGFb SMAD3 inh inconclusive (no result: A549 tox, Nrf2 inh)
COc1cc(NC(=O)c2cccc3c(-c4cccnc4)coc23)cc(OC)c1OC	ATXN2 expr inh 11µM, S2 tox inconclusive (no result: A549 tox, Nrf2 inh)
NC(CCc1ccccc1)c1csc(NC(=O)Nc2ccccc2Oc2ccccc2)n1 (configuration not stated)	ATXN2 expr inh inconclusive, S2 tox inconclusive, TGFb SMAD3 inh inconclusive, HepG2 tox 10µM (no result: A549 tox, Nrf2 inh)
O=C(NN=Cc1ccc(N(CCCl)CCCl)cc1Cl)c1cccnc1	ATXN2 expr inh inconclusive, S2 tox inconclusive, TGFb SMAD3 inh 5µM
CN(C)CCc1c[nH]c2cccc(OP(=O)(O)O)c12	none (no result: A549 tox, TGFb SMAD3 inh, HepG2 tox, Nrf2 inh)
O=C(Nc1c(Cl)cccc1Cl)Oc1cccc2cccnc12	ATXN2 expr inh inconclusive, TGFb SMAD3 inh inconclusive (no result: A549 tox, S2 tox, Nrf2 inh)
Cc1ccccc1OCCN=Cc1c(O)n(C)c(=O)n(C)c1=O	Nrf2 inh 21µM
CC(C)(C)c1cc([N+](=O)[O-])cc(C(C)(C)C)c1O	A549 tox inconclusive, ATXN2 expr inh inconclusive, S2 tox inconclusive, TGFb SMAD3 inh 7.9µM, Nrf2 inh 18µM
CCC(=NCc1cc(OC)cc(OC)c1)c1c(O)n(C)c(=O)n(C)c1=O	A549 tox inconclusive, Nrf2 inh 23µM
CCOC(=O)c1c(C)[nH]c(C)c1S(=O)(=O)NCC(=O)N1CCN(c2cc(Cl)ccc2C)CC1	ATXN2 expr inh inconclusive, TGFb SMAD3 inh inconclusive, Nrf2 inh inconclusive
